According to PubChem BioAssay (NCI):
About 83,000 compounds went through this panel and 20% of them were active in at least one assay; those are over-represented in the sample as a whole.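 Percent growth is the endpoint: 0 to 100 indicates growth inhibition (40 means 60% inhibition), 0 means no net growth, and negative values indicate cell death.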 Active and inactive are the calls of the source. Rule for the calls: active = growth percent below 10; inactive = the rest.

How the values were obtained:
Assay in all cases: NCI-60 one-dose screen, 48 h (100 = growth as untreated, 0 = no growth, -100 = all killed)
Settings in all cases: 10 µM
T-47D breast = test system: T-47D breast
BT-549 breast = test system: BT-549 breast
MDA-MB-435 melanoma = test system: MDA-MB-435 melanoma
SW-620 colon = test system: SW-620 colon
MCF7 breast = test system: MCF7 breast
HCT-116 colon = test system: HCT-116 colon
HCC-2998 colon = test system: HCC-2998 colon
KM12 colon = test system: KM12 colon

| Compound | growth (T-47D breast) | growth (BT-549 breast) | growth (MDA-MB-435 melanoma) | growth (SW-620 colon) | growth (MCF7 breast) | growth (HCT-116 colon) | growth (HCC-2998 colon) | growth (KM12 colon) |
| --- | --- | --- | --- | --- | --- | --- | --- | --- |
| CCCCC/C=C/C/C=C/CCCCCCCC1=NC(C)(C)CN1C(C)C | 16.5% (inactive) | 77.8% (inactive) | 15.9% (inactive) | -70.3% (active) | -16.4% (active) | -36.8% (active) | -9.05% (active) | -92% (active) |
| CC(C)N(CCOc1cccc(-c2nc3sccn3c2-c2ccnc(S(C)(=O)=O)n2)c1)C(C)C | 88.3% (inactive) | 128% (inactive) | 86.1% (inactive) | 67.1% (inactive) | 54.4% (inactive) | 44.9% (inactive) | 95.9% (inactive) | 87.8% (inactive) |
| COc1cc(-c2nn(-c3ccc(NC(=O)NCCNS(=O)(=O)c4ccc(F)cc4)cc3)cc2-c2ccncc2)ccc1Cl | 34.8% (inactive) | -3.98% (active) | -0.232% (active) | 18.3% (inactive) | 6.49% (active) | -3.49% (active) | 6.84% (active) | 2.84% (active) |
| CCOC(=O)N/N=C/c1ccc(OC)c(OC)c1 | 105% (inactive) | 106% (inactive) | 106% (inactive) | 109% (inactive) | 98.7% (inactive) | 102% (inactive) | 114% (inactive) | 117% (inactive) |
| CCOC(=O)Cn1c(=O)c2sc3ncccc3c2n2nnc(-c3ccccc3)c12 | 94.3% (inactive) | 98.2% (inactive) | 104% (inactive) | 119% (inactive) | 79.8% (inactive) | 91.5% (inactive) | 114% (inactive) | 114% (inactive) |
| CC(=O)Oc1cc(OC(C)=O)c2ccccc2c1OC(C)=O | 61.4% (inactive) | 92.4% (inactive) | -57.4% (active) | 91.9% (inactive) | 56.8% (inactive) | 80.1% (inactive) | 110% (inactive) | 90.6% (inactive) |
| COc1ccc(-c2nn(-c3cccc(Cl)c3)cc2-c2c(C#N)c(=O)n3[nH]c(-c4ccc(C)cc4)nc3c2C#N)cc1 | 55.6% (inactive) | 43.4% (inactive) | 10.8% (inactive) | -21% (active) | 21.2% (inactive) | 9.86% (active) | 52.2% (inactive) | 55.1% (inactive) |
| Cc1cc(C(C#N)c2ccc(Cl)cc2)c(Cl)cc1NC(=O)c1cc(I)cc(I)c1O (stereo unspecified) | 66.4% (inactive) | 36.8% (inactive) | 55.7% (inactive) | 43.3% (inactive) | 43.2% (inactive) | 7.35% (active) | 17.4% (inactive) | 34% (inactive) |
| CN(C)c1ncnc2c1nnn2C1OC(CO)C(O)C1O (stereo unspecified) | 10.5% (inactive) | 46.1% (inactive) | 8.72% (active) | 19.1% (inactive) | 6.74% (active) | 17.2% (inactive) | 8.01% (active) | 13.7% (inactive) |
| COc1ccc(NC(=O)C2CC3C=CC2C3)c([N+](=O)[O-])c1 (stereo unspecified) | 98.1% (inactive) | 139% (inactive) | 102% (inactive) | 110% (inactive) | 101% (inactive) | 120% (inactive) | 103% (inactive) | 105% (inactive) |
| OC(CCN1CCCC1)(c1ccccc1)C1CCCCC1 (stereo unspecified) | 102% (inactive) | 106% (inactive) | 101% (inactive) | 105% (inactive) | 101% (inactive) | 104% (inactive) | 105% (inactive) | 101% (inactive) |
| O=C(Nc1cccc2c1CCCC2)c1cc2ccccc2cc1O | 32.4% (inactive) | 27.4% (inactive) | 41.8% (inactive) | 51.4% (inactive) | 62.6% (inactive) | 6.56% (active) | 59.1% (inactive) | 49.9% (inactive) |
| Cc1ccc(/C=C2/C(=O)N(C)c3ccc(S(=O)(=O)Nc4ccc(C(C)(C)C)cc4)cc32)s1 | 80.5% (inactive) | 97.1% (inactive) | 83.1% (inactive) | 96.7% (inactive) | 72.4% (inactive) | 55.4% (inactive) | 87.8% (inactive) | 82.4% (inactive) |
| COc1ccc(-c2cc(-c3ccccc3)nc(SCCCC(=O)NO)n2)cc1 | -1.07% (active) | 19.6% (inactive) | -3.03% (active) | 2.34% (active) | -5.14% (active) | 3.36% (active) | -16.6% (active) | 17.3% (inactive) |
| O=C1Cc2cc(CCN3CCN(c4nsc5ccccc45)CC3)c(Cl)cc2N1 | 55.2% (inactive) | 92.6% (inactive) | 90.9% (inactive) | 92.9% (inactive) | 86.1% (inactive) | 98.8% (inactive) | 120% (inactive) | 98.1% (inactive) |
| COc1ccc(-c2n[nH]nc2-c2cc(OC)c(OC)c(OC)c2)cc1 | 21.9% (inactive) | 13.6% (inactive) | 4.87% (active) | 19.7% (inactive) | 19.7% (inactive) | 6.27% (active) | 14.2% (inactive) | 0.0603% (active) |
| Cc1ccc(C)c(COc2cc(NC(=O)c3ccc4c(c3)OCO4)ccc2N(C)S(C)(=O)=O)c1 | 8.82% (active) | 27.5% (inactive) | -15% (active) | 28.7% (inactive) | 11.1% (inactive) | -34.1% (active) | -41.5% (active) | -10.9% (active) |
| COc1cc2c3c(n([C@@H]4CCOC4)c(=O)c2cc1OC)-c1cc2c(cc1C3=O)OCO2 | 21.7% (inactive) | 46.2% (inactive) | 62.7% (inactive) | 50.2% (inactive) | 13.5% (inactive) | 27.1% (inactive) | 70.9% (inactive) | 62.4% (inactive) |
| CC[C@@H]1NC(=O)[C@H]([C@H](O)[C@H](C)C/C=C/c2ccc(CN3C(=O)CCCC3=O)cc2)N(C)C(=O)[C@H](C(C)C)N(C)C(=O)[C@H](CC(C)C)N(C)C(=O)[C@H](CC(C)C)N(C)C(=O)[C@@H](C)NC(=O)[C@H](C)NC(=O)[C@H](CC(C)C)N(C)C(=O)[C@H](C(C)C)NC(=O)[C@H](CC(C)C)N(C)C(=O)CN(C)C1=O | 25.3% (inactive) | 8.44% (active) | 10.8% (inactive) | 56% (inactive) | 25.3% (inactive) | 16% (inactive) | 69.6% (inactive) | 45.9% (inactive) |
| O=C(Nc1ccc2c(O)cc(S(=O)(=O)O)cc2c1)c1ccc([N+](=O)[O-])cc1 | 86% (inactive) | 94.3% (inactive) | 106% (inactive) | 100% (inactive) | 96.3% (inactive) | 94.1% (inactive) | 108% (inactive) | 97.2% (inactive) |
| CCC(C)[C@H](NC(C)=O)C(=O)N[C@@H](CCCNC(=N)N)C(=O)N[C@@H](CCCCN)C(=O)N[C@@H](CC1CCC(O)CC1)C(=O)NC(C(=O)N[C@@H](CCSC)C(=O)N[C@@H](CCCNC(=N)N)C(=O)N[C@@]1(C)CCC/C=C\CCC[C@@](C)(C(=O)NC(C(=O)N[C@@H](CCC(=O)O)C(=O)N[C@@H](CC(C)C)C(=O)N[C@H](C(=O)N[C@@H](CCC(=O)O)C(N)=O)C(C)C)[C@@H](C)O)NC(=O)[C@H](CCC(N)=O)NC(=O)[C@H](CC(C)C)NC(=O)[C@H](CC(C)C)NC1=O)[C@@H](C)O (stereo partly specified) | 78.9% (inactive) | 117% (inactive) | 105% (inactive) | 90.4% (inactive) | 102% (inactive) | 89.1% (inactive) | 103% (inactive) | 96.9% (inactive) |
| COc1cc(-c2nn(-c3cccc(NC(=O)CCNc4ccc(N5CCOCC5)cc4)c3)cc2-c2ccncc2)ccc1Cl | 15.2% (inactive) | 19.8% (inactive) | 14.3% (inactive) | 18.6% (inactive) | 7.35% (active) | 5.29% (active) | 43.3% (inactive) | 20.4% (inactive) |
| NC(CSC(c1ccccc1)(c1ccccc1)c1cccc2ccccc12)C(=O)O (stereo unspecified) | 103% (inactive) | 91.7% (inactive) | 90.9% (inactive) | 97.8% (inactive) | 105% (inactive) | 85.7% (inactive) | 103% (inactive) | 91.9% (inactive) |
| O=C(CCCNC(=O)c1nc(-c2ccccc2)n(-c2ccccc2)n1)NO | 94% (inactive) | 106% (inactive) | 109% (inactive) | 106% (inactive) | 92% (inactive) | 85.6% (inactive) | 98.9% (inactive) | 110% (inactive) |
| CCNCC(=O)Nc1ccc(C(=O)OCC)cc1 | 92.9% (inactive) | 102% (inactive) | 102% (inactive) | 97.2% (inactive) | 99.6% (inactive) | 96% (inactive) | 98.7% (inactive) | 95.9% (inactive) |
| COc1cc(C(=O)n2nc(-c3cc(OC)c(OC)c(OC)c3)nc2N)cc(OC)c1OC | 77.1% (inactive) | 100% (inactive) | 95.8% (inactive) | 99.9% (inactive) | 88.3% (inactive) | 91.1% (inactive) | 94.9% (inactive) | 102% (inactive) |
| COc1cc(-c2csc(NC(=O)Nc3cc(C(F)(F)F)cc(C(F)(F)F)c3)n2)cc(OC)c1OC | -8.28% (active) | 0.972% (active) | 13% (inactive) | 26.5% (inactive) | 2.97% (active) | 0.288% (active) | 22.4% (inactive) | 18.7% (inactive) |
